# Measurements taken from PubChem BioAssay.
# Biological target: Focal adhesion kinase 1 (Homo sapiens) (UniProt Q05397)
# Assay: small-molecule microarray binders of FAK, primary screen, biochemical, 635/667 nm fluorescence, BSA, DTT (AID 1130);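 further: composite of spot emission at 667 nm and signal to noise over triplicate slides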
# Conditions: PTK2 binding, 635 nm fluorescence, higher = more signal
# Chain of Focal adhesion kinase 1 (Homo sapiens) (Q05397 whole entry, looked up): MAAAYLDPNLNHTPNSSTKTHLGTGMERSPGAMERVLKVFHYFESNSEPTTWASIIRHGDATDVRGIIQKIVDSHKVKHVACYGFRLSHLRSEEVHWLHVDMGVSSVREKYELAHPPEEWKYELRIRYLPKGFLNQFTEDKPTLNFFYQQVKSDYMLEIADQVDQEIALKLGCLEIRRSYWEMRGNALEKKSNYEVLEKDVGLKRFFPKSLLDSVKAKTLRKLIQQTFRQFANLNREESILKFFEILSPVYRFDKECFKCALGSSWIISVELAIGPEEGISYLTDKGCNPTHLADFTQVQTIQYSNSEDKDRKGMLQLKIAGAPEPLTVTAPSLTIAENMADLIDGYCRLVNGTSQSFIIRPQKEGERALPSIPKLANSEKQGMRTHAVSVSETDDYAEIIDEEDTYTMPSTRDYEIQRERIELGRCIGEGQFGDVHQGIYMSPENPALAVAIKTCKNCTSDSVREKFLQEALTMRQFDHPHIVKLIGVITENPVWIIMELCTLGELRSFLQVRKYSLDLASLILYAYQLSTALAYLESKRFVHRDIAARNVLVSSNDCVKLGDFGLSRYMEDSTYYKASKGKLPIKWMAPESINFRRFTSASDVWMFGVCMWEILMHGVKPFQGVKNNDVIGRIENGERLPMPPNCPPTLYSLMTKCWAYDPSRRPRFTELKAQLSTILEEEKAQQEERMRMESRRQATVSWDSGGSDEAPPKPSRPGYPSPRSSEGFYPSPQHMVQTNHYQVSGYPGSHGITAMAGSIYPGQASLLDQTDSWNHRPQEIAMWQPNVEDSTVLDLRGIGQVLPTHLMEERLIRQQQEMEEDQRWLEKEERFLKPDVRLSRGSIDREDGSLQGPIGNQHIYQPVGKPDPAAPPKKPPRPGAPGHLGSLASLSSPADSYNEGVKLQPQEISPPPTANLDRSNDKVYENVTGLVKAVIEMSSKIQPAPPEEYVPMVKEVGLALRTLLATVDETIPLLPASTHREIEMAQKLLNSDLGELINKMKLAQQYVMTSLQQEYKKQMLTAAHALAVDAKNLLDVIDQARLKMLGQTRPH
row,Compound,composite z-score
1,C=C(COC)/C(=C/C[C@@H](OC(C)=O)c1cccc(OCCO)c1)c1cc(C(=O)OC)ccc1OC,-0.453
2,CC(C)(C)OC(=O)CC[C@]1(C(=O)NCCN2CCOCC2)N=C(c2ccc(OCCCO)cc2)O[C@H]1c1ccccc1CN=[N+]=[N-],1.17
3,CC(=O)NCCCC[C@@H]1NC(=O)[C@@H]2C[C@H](C(=O)NCCCCCCN(C)C)[C@H](c3ccc(O)cc3)N2C1=O,0.383
4,Cc1ccc(S[C@]2(C(=O)O)CC(=O)N(Cc3ccccc3)[C@@H]2c2ccc(CO)cc2)cc1,-0.412
5,O=C1c2ccccc2[C@](Cc2ccccc2I)(C(=O)NCC(F)(F)F)[C@H](c2ccc(CO)cc2)N1Cc1ccccc1C(F)(F)F,0.857
6,O=C1OCCC=C[C@H]2OC34C=CCN(Cc5ccccc5)C(=O)[C@H]3N(CCO)C(=O)[C@@H]4C12 (stereo partly specified),-0.616
7,C=CCNC(=O)[C@H]1[C@@H]2C(=O)O[C@@H](c3ccccc3)[C@@H](c3ccccc3)N2[C@@H](c2ccccc2OCCO)[C@]12C(=O)N(C(=O)OCCOC)c1ccc(C#CCC(C(=O)OC)C(=O)OC)cc12,0.751
8,COc1ccc([Si](C)(C)[C@H]2[C@H](CC(=O)N3Cc4ccccc4C[C@H]3CO)O[C@@]3(C(=O)N(Cc4cccc(N5CCOC5=O)c4)c4ccccc43)[C@@H]2C)cc1,0.432
9,CC(C)N1CC=CC23O[C@@H]4/C=C\CCCOC(=O)C4[C@H]2C(=O)N(CCO)[C@@H]3C1=O (stereo partly specified),0.339
10,CC(C)CN1C(=O)[C@@]2(Cc3ccccc31)c1ccccc1C(=O)N(C1CCCCC1)[C@H]2c1ccc(CO)cc1,-0.133
11,COc1cccc([C@@H]2[C@@H](C)CC[C@H]3C(=O)N4[C@H](c5cccc(OC)c5)[C@@H](C)CC[C@H]4C(=O)N23)c1,-0.175
12,CO[C@H]1COC(=O)[C@H](Cc2ccccc2)NC(=O)CC=C[C@@H](C)[C@H](OC)COC(=O)CC=C[C@@H]1C,-0.237
13,CO[C@H]1COC(=O)[C@@H](OCc2ccccc2)C=C[C@H](C)[C@@H](OC)COC(=O)[C@H](OCc2ccccc2)C=C[C@@H]1C,0.104
14,O=C1O[C@@H](c2ccccc2)[C@@H](c2ccccc2)N2[C@@H](c3ccc(O)cc3)[C@]3(C(=O)Nc4ccccc43)[C@@H](C(=O)N3CCN(c4ncccn4)CC3)[C@H]12,0.225
15,O=C1O[C@@H](c2ccccc2)[C@@H](c2ccccc2)N2[C@@H](c3ccc(O)cc3)[C@]3(C(=O)Nc4ccc(C#CC5(O)CCCCCC5)cc43)[C@@H](C(=O)Nc3nc4ccccc4s3)[C@H]12,0.706
16,C=CC[C@]1(C(N)=O)N=C(c2ccc(OCCCO)cc2)O[C@H]1c1ccccc1CN=[N+]=[N-],0.409
17,COCCOC(=O)N1C(=O)[C@@]2(c3cc(C#CCCO)ccc31)[C@H](C(=O)N1CCCCCCC1)[C@H]1C(=O)O[C@H](c3ccccc3)[C@H](c3ccccc3)N1[C@@H]2c1ccc(O)cc1,1.49
18,C=CCOC(=O)[C@@H]1[C@H]2C(=O)O[C@H](c3ccccc3)[C@H](c3ccccc3)N2[C@H](c2ccc(OCCOC(=O)[C@H]3C[C@H]4C(=O)N5CCC[C@H]5C(=O)N4[C@H]3c3ccc(O)cc3)cc2)[C@@]12C(=O)Nc1ccccc12,0.782
19,CO[C@H]1COC(=O)CC=C[C@@H](C)COC(=O)[C@@H](C)NC(=O)CC=C[C@@H]1C,-1.02
20,C=CCN1C(=O)[C@@]2(O[C@@H](CCn3cc([C@H](O)c4ccccc4)nn3)[C@H]([Si](C)(C)c3ccc(OC)cc3)[C@H]2C)c2cc(N3CCOC3=O)ccc21,0.533
21,CCCC/C=C/[C@H]([C@@H](O)Cc1ccccc1)N(CC#Cc1ccccc1)Cc1ccccc1Br,-0.219
22,CCOC(=O)[C@H]1C/C=C/C[C@H](C(=O)OCC)C(=O)O[C@H]2[C@@H](OC)O[C@H](CO)[C@@H](OC(=O)Nc3ccc(Br)cc3)[C@@H]2OC1=O,0.361
23,COC(=O)c1c(CC[C@@H](CO)NC(=O)N[C@H](Cn2cc(-c3cncn3C)nn2)C(C)C)oc(C(C)=O)c1C(=O)OC,-0.205
24,COc1ccc([Si](C)(C)[C@H]2[C@H](CCO)O[C@@]3(C(=O)N(Cc4ccc(N5CCCCC5=O)cc4)c4ccccc43)[C@@H]2C)cc1,0.0098
25,O=C1c2ccccc2[C@](Cc2ccccc2I)(C(=O)O)[C@H](c2ccc(CO)cc2)N1C1CCCCC1,0.398
26,CCCNC(=O)[C@@]1(Sc2ccc(C)cc2)CC(=O)N(Cc2ccccc2Cl)[C@@H]1c1ccc(CO)cc1,0.29
